{
  "source": "ChEMBL document CHEMBL3988442",
  "about": "“University of Dundee, Small-Polar-MMV Screening Library” (2021)",
  "note": "About 950 (1.4%) of roughly 69,000 compounds showed an effect of 50% or more. This is one part of a sample in which strong results are shown more often than they occur.",
  "data": [
    {"system": "Mycobacterium tuberculosis", "assay": "Cornell M. t heat shock assay; note: in the data most compounds retested in dose-response had high values", "type": "functional, organism-based", "parameters": "dose or concentration left out as unconfirmed", "units": {"Percent Effect": "%"}, "values": [
      {"smiles": "CN(C)CCOCc1nnc2n1CCN(Cc1ccoc1)CC2.O=C(O)C(F)(F)F.O=C(O)C(F)(F)F", "Percent Effect": -36.04},
      {"smiles": "Cc1cccc(CN2C[C@@H]3COC[C@]3(CNC(=O)C3CC3)C2)c1.O=C(O)C(F)(F)F", "Percent Effect": 2.9},
      {"smiles": "O=C(N1CCCC1)N1CCC[C@]2(C[C@@H](Oc3ncccc3F)CO2)C1.O=C(O)C(F)(F)F", "Percent Effect": -4.547},
      {"smiles": "COC(=O)CCc1c(C)nc2cc(O)nn2c1C", "Percent Effect": -4.051},
      {"smiles": "CCC1(O)CCCN(c2nc(-c3ccccn3)nc3c2c(C)nn3C)C1", "note": "(stereo not given)", "Percent Effect": 100.9},
      {"smiles": "CC(NCCn1c(=O)oc2ccccc21)c1ccccn1", "note": "(stereo not given)", "Percent Effect": 5.47},
      {"smiles": "CNS(=O)(=O)CCNc1cc(C)nc2cc(C)nn12", "Percent Effect": 10.96},
      {"smiles": "Cc1cccc(CN2CCc3nnc(CN4CCCCC4)n3CC2)n1.O=C(O)C(F)(F)F.O=C(O)C(F)(F)F", "Percent Effect": -5.727},
      {"smiles": "CC1CCN(c2cc(CCC3CCCN3)ncn2)CC1.Cl", "note": "(stereo not given)", "Percent Effect": -19.69},
      {"smiles": "CC(=O)N1CCN(Cc2ccncc2)CC2(CC(=O)N(C)C2)C1.O=C(O)C(F)(F)F.O=C(O)C(F)(F)F", "note": "(stereo not given)", "Percent Effect": -4.515},
      {"smiles": "O=C(O)C1(Oc2ccc3c(c2)OCO3)CCN(C2CCOCC2)CC1", "Percent Effect": -2.757},
      {"smiles": "CCc1ocnc1C(=O)N1CCOC(CCCC(C)C)C1", "note": "(stereo not given)", "Percent Effect": 2.233},
      {"smiles": "CC(CCc1ccco1)NC(=O)Nc1cc(C(F)(F)F)c[nH]c1=O", "note": "(stereo not given)", "Percent Effect": 102.3},
      {"smiles": "CCc1ccc(CN2Cc3nccn3CC(Cn3cncn3)C2)o1.O=C(O)C(F)(F)F", "note": "(stereo not given)", "Percent Effect": 0.4246},
      {"smiles": "COCc1nnc(C(=O)N(C)Cc2ccc(OC)cc2)o1", "Percent Effect": 51.18},
      {"smiles": "CCc1noc(CS(=O)(=O)CC=C(C)C)n1", "Percent Effect": 29.3},
      {"smiles": "Cl.Cl.NCC1CN(c2ncnc3[nH]cnc23)CCO1", "note": "(stereo not given)", "Percent Effect": -17.53},
      {"smiles": "CC(C)c1nc(N2CCC(N3CCCC(O)C3)CC2)c2cnn(C)c2n1", "note": "(stereo not given)", "Percent Effect": -1.228},
      {"smiles": "CNC(=O)C1Cn2ccnc2C2(CCN(Cc3ccncc3)CC2)O1.O=C(O)C(F)(F)F.O=C(O)C(F)(F)F.O=C(O)C(F)(F)F", "note": "(stereo not given)", "Percent Effect": -2.036},
      {"smiles": "COc1ccc(CNC(C)Cn2cccn2)cc1F", "note": "(stereo not given)", "Percent Effect": -3.821},
      {"smiles": "O=C(O)C(F)(F)F.O=C(O)C(F)(F)F.O=C(O)C(F)(F)F.c1cncc(CN2CCC3(COCCN(C4CCOCC4)C3)C2)c1", "note": "(stereo not given)", "Percent Effect": -18.23},
      {"smiles": "CN(C)S(=O)(=O)NCc1cccnc1Oc1ccc(F)cc1F", "Percent Effect": -13.26},
      {"smiles": "COCCN(CCOC)Cc1nc2c(cnn2C)c(=O)[nH]1", "Percent Effect": -10.64},
      {"smiles": "O=C(O)C(F)(F)F.c1cnc(N2Cc3nccn3CC(COc3cccnc3)C2)nc1", "note": "(stereo not given)", "Percent Effect": -4.281},
      {"smiles": "Cn1nc(CN2CCCCC(N)C2)c2c(Cl)cccc21", "note": "(stereo not given)", "Percent Effect": -3.376}
    ]}
  ]
}
